From PubChem BioAssay
TLR4-MyD88 BLA = blocks binding of human TLR4 to MyD88; O00206+Q99836; HeLa CL3-4 TLR4/MyD88 BLA complementation, FRET ratio; inhibition, % at 8.4 µM; 200,000 compounds, 0.18% hits; in the data active = inhibition above about 25%;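 note: 0% = vehicle and 100% = reference inhibitor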
TLR9-MyD88 block = inhibitors of human TLR9-MyD88 binding. Q9NR96+Q99836. CHO BLA complementation TLR9-MyD88, CCF4 FRET ratio. inhibition, % at 4.98 µM. 340,000 compounds, 0.21% hits;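 active = inhibition above the mean over all tested compounds plus 3 SD, cut at about 21% in these data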;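 note: 0% = DMSO only wells and 100% = clavulanate BLA inhibitor control wells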
Myeloid diff MLP = myeloid differentiation induction; ER-HoxA9 myeloid progenitors, lysozyme-GFP differentiation, flow cytometry; calls only at 10 µM; 360,000 compounds, 1% hits; AID 624256;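 active = normalized GFP-positive differentiation at or above the plate's own cutoff, the solvent-only control mean plus 3 SD; inconclusive = no clear call, values can overlap the other calls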;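 note: cells exposed to compound for four days before flow analysis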
NOD2-RIPK2 inh = inhibitors of human NOD2-RIPK2 interaction; 360,000 compounds, 0.38% hits; CHO BLA complementation NOD2-RIPK2, CCF4 ratio; O43353; AID 624267; inhibition, % at 4.98 µM; in the data active = inhibition above about 21%;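 note: 0% = vehicle only and 100% = reference blocker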
Target sequence (O43353 whole entry, looked up): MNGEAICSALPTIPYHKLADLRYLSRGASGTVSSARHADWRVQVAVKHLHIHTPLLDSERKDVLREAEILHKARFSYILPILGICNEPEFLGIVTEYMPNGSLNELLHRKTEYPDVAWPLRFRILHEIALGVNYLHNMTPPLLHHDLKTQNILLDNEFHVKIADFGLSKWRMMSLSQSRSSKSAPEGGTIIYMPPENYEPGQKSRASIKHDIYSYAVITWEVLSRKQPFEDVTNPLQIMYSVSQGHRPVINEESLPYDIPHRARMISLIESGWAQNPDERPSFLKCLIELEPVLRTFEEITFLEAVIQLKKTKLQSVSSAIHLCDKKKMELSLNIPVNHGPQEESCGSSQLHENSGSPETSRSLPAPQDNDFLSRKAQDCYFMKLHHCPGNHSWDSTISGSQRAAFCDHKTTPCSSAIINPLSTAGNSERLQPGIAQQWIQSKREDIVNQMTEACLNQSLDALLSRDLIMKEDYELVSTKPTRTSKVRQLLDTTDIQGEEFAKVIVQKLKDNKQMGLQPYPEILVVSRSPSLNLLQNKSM
Myeloid diff = myeloid differentiation induction; 2,300 compounds, 2% hits; calls only; ER-HoxA9 myeloid progenitors, GFP/Mac1 double-positive flow; shares compounds with Myeloid diff MLP; AID 651706;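 active = share of green or green-and-red cells above 9 and 9% in run 1 or 4 and 3% in run 2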
GFP autofluor = counter-screen for myeloid differentiation promoters: compound fluorescence | 2,300 compounds, 7.4% hits | ER-HoxA9 myeloid progenitors, no estrogen, GFP autofluorescence flow cytometry; vehicle wells 0%, positive control 100% | fluorescence response, % (concentration not given with the values) | shares compounds with Myeloid diff MLP;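 active = over 5% cells positive for green fluorescent reporter, or over 2% positive for both it and APC stain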;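 note: range taken on the double positive population between DMSO and positive control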
The depositor's hits bear a star; i = inactive; ? = inconclusive; nt = no result shown; + = active, no number. Shown are actives, neighbours in structure and some others; about 1.5% of the full set was active somewhere.

SMILES	TLR4-MyD88 BLA	TLR9-MyD88 block	Myeloid diff MLP	NOD2-RIPK2 inh	Myeloid diff	GFP autofluor
Cc1ccc(S(=O)(=O)CCSc2n[nH]c(=O)n2-c2ccccc2)cc1	nt	nt	i	2	i	0
COc1ccccc1NC(=O)Cn1c2ccccc2c2nc3n(c(=O)c21)CCS3	0	-10	+	-6	i	0
CC[C@@]1(O)C(=O)OCc2c1cc1n(c2=O)Cc2cc3c(N)cccc3nc2-1	nt	1	?	-1	nt	nt
OC1(CN2CCOCC2)C2CN3CCN(C2)CC1(c1ccccc1)C3 (stereo not given)	3	-8	+	-6	i	0
Cc1ccc(-n2sc3ccccc3c2=O)cc1	8	5	i	15	nt	nt
Nc1sc(-c2ccccc2)cc1C(=O)N1CCN(c2ccccc2)CC1	nt	nt	i	-10	nt	nt
O=c1[nH]cc(-c2ccc(Br)cc2)n1Cc1ccccc1	nt	2	i	6	i	0
Clc1cccc(CNc2ccn3nc(-c4ccc(OCc5ccccc5)cc4)cc3n2)c1	nt	nt	+	5	i	1
CCOCCn1c(CN(Cc2ccccc2)Cc2ccccc2)nc2c1c(=O)[nH]c(=O)n2C	0	-16	+	0	i	0
Cc1nn(CCC(=O)O)c2nc(-c3cccnc3)cc(C(F)(F)F)c12	-1	6	i	8	nt	nt
Cc1ccc(S(=O)(=O)N2C3CC(c4ccccc4)N(S(=O)(=O)c4ccccc4Cl)CC3C(=O)C[C@H]2c2ccccc2)cc1 (stereo not given in full)	nt	nt	i	-7	nt	nt
Cc1cc(=O)n(CNC(=O)c2ccccc2)c(=S)[nH]1	-9	-4	i	-12	i	3
CC[C@]12c3[nH]c4ccc(Cl)cc4c3CCN1C(=O)[C@@H](CC(=O)NCCc1ccccn1)C[C@@H]2C(=O)N1CCN(C(=O)C2CC2)CC1	nt	-3	i	-4	i	0
CNc1ccccc1C(C)(C)c1cc(-c2cccc(Br)c2)no1	5	6	+	1	i	81*
COc1ccc(S(=O)(=O)N(C)C[C@@H]2Oc3cc(C#CC4CCCCC4)ccc3S(=O)(=O)N([C@@H](C)CO)C[C@@H]2C)cc1	nt	0	i	5	i	0
N#CCCN1CCN(S(=O)(=O)c2ccc(C#N)cc2)CC1	-9	-5	i	2	i	0
NC(COCc1ccccc1)c1csc(NC(=O)Nc2cccc(Cl)c2)n1 (stereo not given)	nt	nt	i	14	nt	nt
Cc1ccc(-c2csc(NC(=O)c3c(C)noc3C)n2)cc1	nt	-6	+	-14	i	0
C=CCN1C(=O)C2(NNc3ccccc3O2)c2ccccc21 (stereo not given)	15	-2	i	20	i	95*
Cc1ccc(-c2nc3ncccn3c2Nc2ccccc2C)o1	21	0	i	5	nt	nt
Cn1c(=N)n(CC(=O)C(C)(C)C)c2ccccc21	-19	-4	i	2	i	1
Cc1ccc(NC(=O)c2ccc([N+](=O)[O-])s2)cc1S(=O)(=O)N1CCOCC1	nt	-1	+	8	i	0
Nc1ccn(C2OC(CCl)C(O)C2O)c(=O)n1 (stereo not given)	nt	-7	i	-4	nt	nt
COC(=O)c1c(NC(=O)COC(=O)CCNS(=O)(=O)c2ccc(NC(C)=O)cc2)sc(C)c1C	nt	2	i	4	nt	nt
CC1(C)CN(Cc2ccccc2)C(=O)[C@H]1CC(=O)Nc1ccc(Br)cc1	nt	7	i	3	nt	nt
SMILES	TLR4-MyD88 BLA	TLR9-MyD88 block	Myeloid diff MLP	NOD2-RIPK2 inh	Myeloid diff	GFP autofluor
c1ccc(Cn2c(CSc3nnnn3-c3ccccc3)nc3ccccc32)cc1	-4	-1	i	3	i	0
CCc1nc2ccc(C(=O)NCCOc3ccc(OC)cc3)cn2c1N(CC)Cc1ccc(OC)c(OC)c1	nt	nt	i	5	nt	nt
CCOc1ccccc1C(=O)N1CCN(c2cccc(Cl)c2)CC1	3	-5	i	8	i	4
C[C@H]1CN([C@@H](C)CO)C(=O)c2cc(Br)cnc2O[C@H]1CN(C)Cc1ccc(Oc2ccccc2)cc1	nt	3	i	-2	nt	nt
CCn1c(=O)c(C(=O)NC(C)c2ccccc2)c(O)c2ccccc21 (stereo not given)	nt	3	+	-8	i	0
COc1ccc(S(=O)(=O)N2CCC3CC2c2cc(N4CCOCC4)ccc23)cc1 (stereo not given)	nt	-2	i	3	nt	nt
O=C(c1ccc(Cl)c(S(=O)(=O)NCc2ccco2)c1)N1CCN(c2ccccc2F)CC1	-3	-6	i	11	nt	nt
CCCOn1nnnc1-c1ccccc1	8	10	i	-1	i	0
CNC[C@H](CC1CCCCC1)NC[C@H](CO)NCCc1cccc(C(F)(F)F)c1	nt	-6	+	7	i	5
COc1cc(-c2cc(=O)c3ccc(O)cc3o2)cc(OC)c1OC	nt	nt	i	-3	nt	nt
CN1C2CCC1/C(=C\c1ccccc1F)C(=O)/C2=C/c1ccccc1F	-6	0	i	3	i	0
COc1cccc(CNS(=O)(=O)c2ccccc2Br)c1OC	nt	-2	i	-1	i	1
CSCCC(c1nc2ccccc2[nH]1)n1c(-c2ccc3ncccc3c2)nc2ccccc21 (stereo not given)	nt	nt	i	-5	nt	nt
C=CCNc1nc(NCCOC)c2sc(-c3ccccc3)cc2n1	nt	nt	i	-5	nt	nt
Cc1cccc(C)c1-n1nnnc1C1c2ccccc2C(=O)N1CCCN1CCOCC1 (stereo not given)	nt	nt	i	-2	nt	nt
CC1CCc2nc(N)c(C#N)c(-c3cccnc3)c2C1 (stereo not given)	-10	5	i	-14	nt	nt
CCc1ccc(-c2cc(C(=O)N/N=C/c3c[nH]c4ccccc34)[nH]n2)cc1	-3	-10	i	1	i	2
CCCN(CCC)C(=O)CSc1nc2n[nH]c(C)c2c(=N)n1-c1ccc(OCC)cc1	1	6	i	2	nt	nt
COc1ccc(S(=O)(=O)N=N/C=C2\C=CC=CN2O)cc1OC	nt	-12	i	-8	nt	nt
COC(=O)[C@H](CCSC)NC(=O)N1CCN(c2cccc(C(F)(F)F)c2)CC1	7	9	i	-3	i	0
COc1ccc(CC(NC(C)=O)C(=O)NC2CCN(C(=O)c3cnccn3)CC2)cc1 (stereo not given)	5	14	i	6	i	0
CCOC(=O)c1c(NC(=O)C(C)OC(=O)c2ccc(NC(=O)CC#N)cc2)sc2c1CCCC2 (stereo not given)	nt	-6	+	-7	i	2
